Growth data for eight molecules are collected here from PubChem BioAssay (NCI).

Compounds without any hit were thinned out: in the full panel of roughly 83,000, 20% have a hit.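 The test compound was applied at a single concentration to cells in 96-well plates for 48 hours, and percent growth was recorded.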 Unmarked numbers belong to inactive results. The source made the active and inactive calls. The calls were made as follows: active = growth percent below 10; inactive = the rest.

What all share (experiment): NCI-60 one-dose screen, 48 h (100 = growth as untreated, 0 = no growth, -100 = all killed)
Holding throughout (details): 10 µM unless noted

The subject of experiment [1] is SK-MEL-2 melanoma.
Experiment [2] deals with EKVX NSCLC.
Experiment [3] concerns SN12C renal.
Experiment [4] deals with UO-31 renal.
Experiment [5] concerns TK-10 renal.
For experiment [6], the system named is ACHN renal.
For experiment [7], the system named is CAKI-1 renal.
In experiment [8] the test system is A498 renal.
For experiment [9], the system named is CCRF-CEM leukemia.
The subject of experiment [10] is MOLT-4 leukemia.
The subject of experiment [11] is SR leukemia.
The test system of experiment [12] is RPMI-8226 leukemia.
Experiment [13] concerns OVCAR-8 ovarian.
The subject of experiment [14] is OVCAR-5 ovarian.
Experiment [15] deals with OVCAR-4 ovarian.
Experiment [16] has as its system SK-OV-3 ovarian.
The test system of experiment [17] is IGROV1 ovarian.
In experiment [18] the test system is OVCAR-3 ovarian.
For experiment [19], the system named is HS 578T breast.
Experiment [20] relates to NCI/ADR-RES ovarian.

Take `Nc1c(C(=O)Nc2cccc3c2OCCO3)sc2nc3c(cc12)CN(Cc1ccccc1)CC3`: the growth in [1] is 56.2%; in [2], 83.3%; in experiment [3], 87.2%; in experiment [4], 60.4%; in experiment [5], 96.8%; in experiment [6], 77.2%. Also, the growth in [7] was 55.3%; in experiment [8], 37.9%; in [9] it was 36.3%; in experiment [10], 52.5%; in experiment [11], 35.5%; in [12], 77.5%. Further, the growth is 87.7% in experiment [13]; 95.3% in [14]; 74.5% in experiment [15]; 89.2% in experiment [16]; 60.7% in [17]; 26.7% in experiment [18]. The growth in experiment [19] is 66%; in [20], 53%.

In the case of `O=C1/C(=C/c2ccccc2)CN(CCC(=O)N2C/C(=C\c3ccccc3)C(=O)/C(=C/c3ccccc3)C2)C/C1=C\c1ccccc1`, the growth in experiment [1] is 92.1%; in [2], 63.6%; in experiment [3], 68.3%; in experiment [4], 47.7%; in experiment [5] it was 98.5%; in [6], 62.1%. Moreover, the growth in [7] was 61.7%; in experiment [8], 60.8%; in experiment [9], 9.77% (active); in [10], 29.5%; in [11], 16.5%; in experiment [12] it was -18.8% (active). Also, the growth was 16.9% in experiment [13]; 91% in experiment [14]; 67.8% in experiment [15]; 51.3% in experiment [16]; 70.6% in experiment [17]; 32.8% in [18]. In addition, the values for the growth in [19] and in [20] were 58.1% and 76.1%, respectively.

`COc1ccc(-c2cc(=O)[nH]c3c(OC)c4ccccc4c(OC)c23)cc1`: the growth in experiment [1] was 27.6%; in experiment [2], 26.4%; in [3], 43.2%; in experiment [4], 31.3%; in experiment [5], 47.8%; in experiment [6], 50.5%. Further, the growth was 38.7% in [7]; -4.12% (active) in [8]; 10.8% in experiment [9]; 6.7% (active) in experiment [10]; -14% (active) in experiment [11]; 4.21% (active) in [12]. In addition, the growth is 33.3% in [13]; 36.3% in [14]; 30.8% in experiment [15]; 2.24% (active) in experiment [16]; 32.8% in experiment [17]; -43.2% (active) in experiment [18]. Besides, the growth in experiment [19] is -6.69% (active); in experiment [20] it was 3.17% (active).

As to `CN1CCN(Cc2ccc(NC(=O)c3cncc(C#Cc4cncc5nccnc45)c3)cc2C(F)(F)F)CC1`, the growth was -13.2% (active) in experiment [1]; 71.2% in experiment [2]; 31.7% in experiment [3]; 20.4% in [4]; 96% in experiment [5]; 24% in experiment [6]. For the same molecule, the growth in experiment [7] is 22.2%; in experiment [8] it was 21.4%; in experiment [9] it was 58.2%; in experiment [10] it was 37%; in [11], 63.7%; in experiment [12] it was 36.9%. The growth in experiment [13] was 62.1%; in [14], 36.4%; in experiment [15] it was 38.9%; in experiment [16] it was 74.7%; in experiment [17], 22.2%; in experiment [18], 69.9%. Moreover, the growth in experiment [19] is 39.6%; in [20] it was 72.4%.

In the case of `Oc1ccc2c(=S)cc(-c3ccc(Br)cc3)oc2c1O`, the growth in experiment [1] is 63.8%; in experiment [2], 87.9%; in experiment [3], -4.08% (active); in experiment [4], 17.4%; in [5] it was 103%; in experiment [6], 13.9%. Further, the growth in experiment [7] is 65.8%; in [8] it was 53.9%; in experiment [9] it was 5.37% (active); in experiment [10] it was 7.88% (active); in [11] it was 1.21% (active); in experiment [12] it was -8.44% (active). The growth was -6.62% (active) in experiment [13]; 67.9% in experiment [14]; -1.04% (active) in experiment [15]; 62.3% in [16]; 19% in experiment [17]; -21.7% (active) in [18]. Further, the growth was 84% in experiment [19] and -8.87% (active) in experiment [20].

On to `Nc1nc2c(c3ncccc13)C(c1ccc(Cl)c(Cl)c1)Cc1ncccc1-2` (stereo not given), for which the growth in experiment [1] was 18.4%; in [2], 44.5%; in experiment [3], 34.1%; in [4], 36.9%; in experiment [5], 29.5%; in [6], 30.2%. The growth in experiment [7] is 30.9%; in experiment [8], -13.5% (active); in [9] it was 2.45% (active); in experiment [10] it was 5.36% (active); in experiment [11], 0.136% (active); in [12], 15.8%. Also, the growth in experiment [13] was 34.2%; in experiment [14] it was 81.3%; in experiment [15], 67.6%; in experiment [16] it was 19.7%; in [17], 50.8%; in [18] it was -8.92% (active). Besides, the growth is 31.5% in [19] and 4% (active) in experiment [20].

As to `CCN(CC)CC(O)c1cc(-c2ccc(Cl)cc2)nc2c(C)c(Cl)ccc12` (stereo not given), the growth in experiment [1] was -68.8% (active); in experiment [2], -63.1% (active); in [3], -86.4% (active); in experiment [4], -78.8% (active); in experiment [5] it was -92.5% (active); in [6] it was -93.2% (active). For the same molecule, the growth in experiment [7] is -100% (active); in experiment [8] it was -36.4% (active); in experiment [9] it was -37.4% (active); in experiment [10], -72.4% (active); in experiment [11], -79.5% (active); in experiment [12] it was -32.2% (active). Further, the growth is -82.7% (active) in experiment [13]; -97.3% (active) in experiment [14]; -26% (active) in experiment [15]; 29.2% in experiment [16]; -84.7% (active) in experiment [17]; -100% (active) in experiment [18]. Further, the growth in experiment [19] is -62.4% (active); in [20], -84.7% (active).

Regarding `COc1cc(OC)c(/C=C/S(=O)(=O)Cc2ccc(OC)c(N)n2)c(OC)c1`, the growth was 8.32% (active) in [1]; 37.3% in [2]; 24.3% in experiment [3]; 31.9% in [4]; 33.7% in experiment [5]; 28.3% in [6]. Further, the growth is 25.5% in experiment [7]; -1.72% (active) in experiment [8]; 9.98% (active) in experiment [9]; 2.56% (active) in experiment [10]; 0.349% (active) in experiment [11]; 33.1% in [12]. In addition, the growth in [13] was 11%; in experiment [14], 50.5%; in [15], 42.1%; in experiment [16] it was 5.23% (active); in experiment [17] it was 26.4%; in experiment [18], -27.7% (active). The growth was 43.8% in experiment [19] and 10.2% in experiment [20].
